For orientation: inhibition means the relative decrease from the control value, in per cent.

The structures appear in SMILES notation. Screen size: about 330,000 compounds; about 1,500 (0.45%) were called active. Rule as the data show it: active = inhibition above about 45% (passing the limit was not always enough); inconclusive = no clear call, values can overlap the other calls. For the sample, actives were picked, then their nearest neighbours and some compounds at random.

This is an account of results in PubChem BioAssay AID485273 (Sanford-Burnham Center for Chemical Genomics, 2010).

The target of this test is Ubiquitin-conjugating enzyme E2 N (Homo sapiens) (UniProt P61088). Nature of the test: blockers of UBC13 ubiquitin chain synthesis – biochemical, TR-FRET, uHTS, primary screen (AID 485273). The conditions noted are these: UBC13 polyubiquitin chain formation, at 20 µM, active compounds read high. Background: In TR-FRET formats the signal depends on donor and acceptor labels being close together.
Chain of Ubiquitin-conjugating enzyme E2 N (Homo sapiens) (P61088 whole entry, looked up): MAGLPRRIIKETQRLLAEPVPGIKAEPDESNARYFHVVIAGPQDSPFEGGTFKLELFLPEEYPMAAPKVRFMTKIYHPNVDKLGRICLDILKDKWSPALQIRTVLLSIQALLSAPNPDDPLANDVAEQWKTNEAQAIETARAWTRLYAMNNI
With `C=CCN(CC=C)CCOc1ccccc1[N+](=O)[O-]`, the inhibition was 3.5% (inactive).
With `CCOC(=O)[C@H]1[C@H]2COc3cc(OC)ccc3[C@@H]2N2C(=O)N(c3ccc(Br)cc3)C(=O)[C@@]12C` the figure was -15% (inactive); with `O=c1cc(CO)oc(C(Nc2cccc(C(F)(F)F)c2)c2ccccn2)c1O` (configuration not stated), 97.1% (active).
For `Cc1cc(C)cc(OCC(=O)NCc2cc(C)nc3ccccc23)c1`, the inhibition is 7.7% (inactive).
To `C#CCOCCOCCOCCNc1nc(N2CCN(C(=O)[C@H](CCCCN)n3cc(CCC(=O)O)nn3)CC2)nc(N2CCN(C(=O)[C@H](CCCCN)n3cc(CC(C)O)nn3)CC2)n1` (some centres not stated) belongs 2% (inactive).
Turning to `CC(=O)NC(=S)NNC(=O)c1ccc(Br)cc1`, the inhibition is 79.4% (active).
Turning to `O=C(Nc1ccc(S(=O)(=O)Nc2nccs2)cc1)c1cc(-c2ccncc2)nc2ccccc12`, the inhibition is -11.2% (inactive).
With `COC(=O)Nc1ccc(S(=O)(=O)N(C)CC(F)(F)C(F)F)cc1` the figure was 4.1% (inactive); with `COc1cccc(CN(C)CC(O)COC(c2ccccc2)c2ccccc2C)c1` (configuration not stated), 19.2% (inactive); with `CCN(CC(=O)Nc1ccc(OC)cc1)C(=O)c1ccc(Cl)c(S(=O)(=O)N2CCCC2)c1`, 8.9% (inactive).
To `CC(C)CC1(C(=O)NCc2ccccn2)C=CCN1C(=O)c1ccccc1` (configuration not stated) belongs 13% (inactive).
To `CCCN1CCn2c3c(c4cc(Br)ccc42)CCCC31` (configuration not stated) belongs -1.1% (inactive).
As for `O=C(NC(=O)c1cc(OCC(F)(F)F)ccc1OCC(F)(F)F)Nc1ccccc1`, the inhibition was 2.9% (inactive).
With `Cc1cccc(N2CCN(C(C)C(=O)N3CCc4ccccc43)CC2)c1C` (configuration not stated) the figure was -1.5% (inactive); with `COc1ccc(C(=O)C2CCCN(S(=O)(=O)c3cccc(C)c3)C2)c(C)c1` (configuration not stated), -4.5% (inactive).
To `NC1=NC[C@@H](Cc2ccc(O)cc2)N1CC1CCCCC1` belongs 17.3% (inactive).
With `COc1cccc(Cn2cnc3c([N+](=O)[O-])c(C)c(C)cc32)c1` the figure was 60.4% (active).
Take `CCOC(=O)c1c(S(=O)(=O)Nc2cccc(Cl)c2)c(C)n(C)c1C`: the inhibition is -2.9% (inactive).
To `COC(=O)[C@@H](Cc1ccccc1)NC(=O)NCCc1ccccc1` belongs 6.5% (inactive).
To `CC(C)Nc1ccc(-n2nc3ccccc3[n+]2[O-])cc1` belongs 0.3% (inactive).
With `CC(C)c1ccccc1OCC(O)CN(CC(O)COc1cccc2ccccc12)C(C)C` (configuration not stated) the figure was 10.8% (inactive).
As to `CC[C@@H](C)[C@@H]1CN([C@@H](C)CN2CCC[C@H]2CN2C(N)=NC[C@H]2C(C)C)C(=N)N1CCc1ccc(Cl)c(Cl)c1`, the inhibition is 50.1% (active).
With `CCCc1cc(=S)n2c([nH]c3ccccc32)c1C#N` the figure was -11.8% (inactive); with `COc1ccccc1C(=O)OCC(=O)NCCNC(=O)COC(=O)c1ccccc1OC`, 5.1% (inactive).
To `O=C(c1ccc(F)cc1)N1CCC(C(=O)N2CCN(S(=O)(=O)c3ccccc3Br)CC2)CC1` belongs 13.6% (inactive); to `O=C(CSc1ccc2nnc(-c3ccccc3)n2n1)N1CCCc2ccccc21`, 8.9% (inactive); to `COc1ccc(C(CNC(=O)c2ccc(NS(=O)(=O)c3ccc(F)c(C)c3)cc2)N(C)C)cc1` (configuration not stated), 40.3% (inactive).
To `O=C(OCC1O[C@@H](OC(=O)c2cc(O)c(O)c(O)c2)[C@@H](OC(=O)c2cc(O)c(O)c(O)c2)[C@@H](OC(=O)c2cc(O)c(O)c(O)c2)[C@@H]1OC(=O)c1cc(O)c(O)c(O)c1)c1cc(O)c(O)c(O)c1` (some centres not stated) belongs 138% (active); to `O=c1c2c(ncn1Cc1ccccc1)nc1n2CCC1`, 1.8% (inactive).
Take `CNC(=S)NNC(=O)c1ccc(N(C)C)cc1`: the inhibition is -10.9% (inactive).
For the molecule `Cc1cccc2c(=O)n3c(nc12)CCCCC3`, the inhibition is 6.4% (inactive).
With `O=C(Nc1cccnc1Oc1ncnc2cc(Cl)ccc12)c1ccc(F)cc1` the figure was 2.8% (inactive).
With `O=C(Cc1ccc(-n2c(=O)[nH]c3ccccc3c2=O)cc1)N1CCN(c2cccc(Cl)c2)CC1` the figure was -5.1% (inactive); with `CCN(CC(=O)NCc1cccs1)C(=O)c1ccccc1F`, -3.4% (inactive); with `O=C(c1ccccc1)N1CCN(C(=O)c2cc3nc(-c4ccccc4)cc(C(F)(F)F)n3n2)CC1`, 2.2% (inactive).
With `Cc1cccc(NC(=O)c2cccc(S(=O)(=O)N3CCCC3)c2)n1` the figure was 2.6% (inactive); with `C#CCOCCOCCOCCNc1nc(N2CCN(C(=O)[C@H](CCC(=O)O)n3cc(C(N)CO)nn3)CC2)nc(N2CCN(C(=O)[C@H](CCCCN)n3cc(C(N)CC(C)C)nn3)CC2)n1` (some centres not stated), -3.6% (inactive); with `COc1ccccc1NC(=O)CSc1nnc(-c2ccoc2C)n1CCc1ccccc1`, 94.2% (active).
Regarding `CN(C)c1nc(N)nc(Cn2nnc(-c3ccc(C(F)(F)F)cc3)n2)n1`, the inhibition is 4% (inactive).
To `c1ccc(C[C@H]2CNCCN2CCC23CC4CC(CC(C4)C2)C3)cc1` belongs 55.8% (active); to `CCCCNC(=O)c1ccc(-n2c(=S)[nH]c3ccccc3c2=O)cc1`, 43.8% (inactive).
`C/C(=N\NC(=O)OC(C)(C)C)c1ccc[nH]1`: the inhibition is 0.6% (inactive).
To `NC(=O)NC(CC(=O)NNC(=O)c1ccccn1)c1ccc(Cl)cc1` (configuration not stated) belongs 93.2% (active).
To `COc1ccccc1NC(=O)CCN1CCN(c2ccc(Cl)cc2)CC1` belongs -6% (inactive).
To `Cc1ccc2c(c1)C(c1ccccc1)N(C(=O)c1ccc(S(=O)(=O)N3CCOCC3)cc1)CC(=O)N2` (configuration not stated) belongs 0.9% (inactive); to `COc1cccc(/C=C2\Sc3ccc(C(=O)NCC4CCCO4)cc3N(C)C2=O)c1` (configuration not stated), -7.4% (inactive).
Take `CCN(CC(=O)NCc1cccs1)C(=O)c1cccc(S(=O)(=O)Nc2ccccc2OC)c1`: the inhibition was 49.7% (active).
With `O=S(=O)(c1ccccc1)N1CN(Cc2ccc(F)cc2)c2nc3ccccc3nc21` the figure was -1.4% (inactive).
To `C=CCNCCCCOc1ccccc1` belongs 9.8% (inactive).
To `Nc1nc(SCC(=O)NN(c2ccccc2)c2ccccc2)n[nH]1` belongs -4.6% (inactive); to `CCOC(=O)C1CCN(Cc2coc3ccc(Cl)cc3c2=O)CC1`, -15.5% (inactive); to `CCN(CC)C(=O)CC(c1ccc2c(c1)OCO2)c1c(OC)cc(OC)c2c(-c3ccccc3)cc(=O)oc12` (configuration not stated), 8.8% (inactive).
With `Cc1ccccc1OCC(O)CN1CCN(c2ccccn2)CC1` (configuration not stated), the inhibition was 0.6% (inactive).
As for `CCCC[C@@H]1CN=C(N)N1CCc1cc(C(F)(F)F)cc(C(F)(F)F)c1`, the inhibition is 66.9% (active).
To `C=CCn1c(Oc2ccc(C(=O)OC)cc2)nc2c1c(=O)n(C)c(=O)n2C` belongs -13% (inactive).
To `Cc1ccc(NC(=O)c2cc([N+](=O)[O-])ccc2Cl)c(O)c1` belongs 2.4% (inactive).
Consider `CCOc1ccc(C(C(=O)NC2CCCC2)N(C(=O)c2snc(C(N)=O)c2N)C2CCCC2)cc1` (configuration not stated), for which the inhibition is 5.2% (inactive).
On to `C#CCOCCOCCOCCNc1nc(N2CCN(C(=O)CCCCCCCCCCNC(=O)[C@H]([C@@H](C)CC)n3cc(CCCCN=C(N)N)nn3)CC2)nc(N2CCN(C(=O)CCCCCCCCCCNC(=O)[C@H](CO)n3cc(CCCSC)nn3)CC2)n1`, for which the inhibition is 121% (active).
With `COc1ccccc1-c1sc2ccccc2c1-c1ccc(Br)nc1` the figure was 21.7% (inactive); with `O/N=C(\C[n+]1ccccc1)c1ccc(Br)cc1`, -4.7% (inactive).
To `O=C(CNC(=O)Cc1ccccc1)NCC(=O)OCC(=O)c1ccccc1Cl` belongs 12% (inactive); to `Cc1cccc(-c2nc3ccc(C(=O)NCCN4CCN(C)CC4)cc3nc2-c2cccc(C)c2)c1`, 57.2% (active).
With `O=C(CN1CCN(c2ccc(O)cc2)CC1)NC1CCCc2ccccc21` (configuration not stated) the figure was 7.1% (inactive).
In the case of `Cc1sc2ncnc(N3CCC(C(=O)Nc4ccc(F)cc4Cl)CC3)c2c1C`, the inhibition is 17.7% (inactive).
With `CC1(C)O[C@@H]2[C@H](O1)[C@@H](COS(=O)(=O)O)O[C@H]2n1cnc2c(=O)[nH]cnc21` the figure was -0.9% (inactive); with `CCCc1cc(=O)[nH]c2nnc(SCC(=O)Nc3nnc(SCC)s3)n12`, -15.5% (inactive).
To `Cc1c(Cl)cnc(NC(=O)COC(=O)C2CCCC2)c1Cl` belongs 3.7% (inactive); to `CCOc1ccc(-n2c(N)c(C(=O)NCC3CCCO3)sc2=S)cc1` (configuration not stated), 3.2% (inactive).
With `COc1ccc(/C=N\NC(=O)c2sc(N)nc2C)cc1OC` the figure was 102% (active).
As to `Cc1ccc(NC(=O)Cc2nnc(SCC(=O)Nc3nncs3)n2C)cc1`, the inhibition was -2.3% (inactive).
To `Cn1c(C(=O)NCCCN2CCN(c3cccc(Cl)c3)CC2)cc2c(=O)n(C)c3ccccc3c21` belongs 49.9% (active).
To `O=C(CCl)NNc1nc(-c2ccccc2)c2cc(Cl)ccc2n1` belongs -10.6% (inactive).
With `COc1cccc(-c2ccc(SCC(=O)N3CCN(c4ccccc4)CC3)nn2)c1` the figure was -10.5% (inactive).
Take `COc1ccc2sc(-c3ccc(S(C)(=O)=O)cc3)c(-c3ccc(C(N)=O)cc3)c2c1`: the inhibition is 38.5% (inactive).
To `CCOCCCNC(=O)c1cn(CC(C)C)c(=O)c2c1c1ccccc1n2C` belongs 51.1% (active); to `O=C(Nc1ccc([N+](=O)[O-])cc1)OCCc1ccccn1`, -7.9% (inactive).
To `CCC(C(=O)NC1CCCCC1)N(C(=O)c1snc(C(N)=O)c1N)c1ccc(OC)cc1OC` (configuration not stated) belongs 14.4% (inactive); to `N/C(=N\OC(=O)CCc1ccccc1)c1ccc(Cl)cc1`, 3.8% (inactive).
To `COc1ccc(C)cc1NC(=S)Nc1ccccc1SC` belongs -7.3% (inactive); to `COc1ccc2sc(-c3ccccc3OC)c(-c3ccc(OCCN4CCCC4)cc3)c2c1`, 60.6% (active).
`CC[C@@H](C)[C@H](NC(=O)CCc1c(C)c2cc3c4c(oc3c(C)c2oc1=O)CCCC4)C(=O)O`: the inhibition is 2.9% (inactive).
With `O=C(NCCCN1CCOCC1)c1ccc2c(c1)N(Cc1cccc(F)c1)C(=O)c1ccccc1S2` the figure was 13.3% (inactive); with `Cc1ccc(C(C(=O)NCC2CCCO2)N(C(=O)c2snc(C(N)=O)c2N)c2ccc(C(C)C)cc2)o1` (configuration not stated), 45.7% (active); with `COc1ccc(C)cc1S(=O)(=O)N(CC(=O)Nc1cccc([N+](=O)[O-])c1)c1ccc(C)cc1`, -5.5% (inactive).
With `C#CCOCCOCCOCCNc1nc(N2CCN(C(=O)[C@H](CCC(=O)O)n3cc(CN)nn3)CC2)nc(N2CCN(C(=O)[C@H](CCC(=O)O)n3cc(CN)nn3)CC2)n1` the figure was 2.2% (inactive); with `Cc1cccc(OCC(O)CN2CCN(CCN3C(=O)c4cccc5cccc(c45)C3=O)CC2)c1C` (configuration not stated), 83% (active); with `COC(=O)c1ccccc1NC(=O)C1CCN(C(=O)N2CCOc3ccccc32)CC1`, 6.2% (inactive).
